D2 ag-1 = agonists of human D2 dopamine receptor (beta-arrestin) | AID 624465 | actives 0.084% (n = 360,000) | P14416 | DiscoveRx PathHunter D2 beta-arrestin, luminescence, 90 min; 100% = 57 uM dopamine signal | activation, % (test concentration not listed); in the data active means activation above about 40%; inconclusive means between about 15% and that limit
Target sequence (P14416 whole entry, looked up): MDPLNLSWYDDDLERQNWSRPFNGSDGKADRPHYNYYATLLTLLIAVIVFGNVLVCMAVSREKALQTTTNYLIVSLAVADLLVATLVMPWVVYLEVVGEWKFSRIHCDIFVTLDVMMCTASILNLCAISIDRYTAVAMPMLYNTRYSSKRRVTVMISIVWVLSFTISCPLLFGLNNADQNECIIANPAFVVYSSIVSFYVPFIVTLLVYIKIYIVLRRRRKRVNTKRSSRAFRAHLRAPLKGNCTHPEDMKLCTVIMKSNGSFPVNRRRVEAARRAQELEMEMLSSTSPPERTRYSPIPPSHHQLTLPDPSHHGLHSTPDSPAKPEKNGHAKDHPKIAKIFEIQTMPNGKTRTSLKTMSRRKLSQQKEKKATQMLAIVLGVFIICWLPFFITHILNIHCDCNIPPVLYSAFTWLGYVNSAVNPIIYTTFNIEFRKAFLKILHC
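Agonist mode: compounds alone added to overnight-plated D2 PathHunter cells for 90 min at 37 C, with 57 uM final dopamine (EC100) defining full response. Beta-arrestin recruitment detected by chemiluminescent reagent, read after 1 h at ambient temperature.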
D2 ag-2 = activates the human D2 dopamine receptor | P14416 | HEK293 T-REx D2 cells, calcium flux agonist mode | activation, % at 2 µM | actives 0.53% (n = 340,000) | AID 485358;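 active means activation over 3 SD above normal in the single-dose calcium agonist read, cut at about 30% in these data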
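Tetracycline-induced HEK293 T-REx cells with force-coupled D2 receptor, plated overnight at 30 C, loaded with no-wash calcium dye. After a 10 s baseline, compound was pin-added and calcium flux read kinetically for 180 s; calcium rises flagged agonists.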
D2 PAM-1 = positively modulates the human D2 dopamine receptor allosterically; P14416; HEK293 T-REx D2, calcium flux, EC20 dopamine potentiation; potentiation, % at 10 µM; actives 0.34% (n = 340,000); AID 485347;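 active means potentiation over 3 SD above the plate norm, cut at about 30% in these data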
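Calcium flux readout, no-wash dye, 1 read/s. Inducible HEK293 Trex D2 line, overnight 30 C. Compound alone 180 s (agonist flags), then EC20 dopamine, another 180 s to score potentiation.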
D2 antagonist = antagonists of human D2 dopamine receptor | P14416 | actives 2% (n = 340,000) | HEK293 TREx D2 cells, calcium flux, dopamine EC80 | AID 485344 | inhibition, % at 10 µM; in the data active means inhibition above about 30%; inactive means below that, where a call was filed
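Inhibition of EC80 dopamine-driven calcium flux, recorded kinetically, defines activity here; cells are a tetracycline-induced HEK293 T-REx line expressing force-coupled D2.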
D2 PAM-2 = positive allosteric modulators of human D2 dopamine receptor. P14416. DiscoveRx D2 beta-arrestin cells, luminescence, 90 min; 100% = 57 uM dopamine signal. potentiation, % (concentration not given with the values). actives 0.23% (n = 360,000); in the data active means potentiation above about 50%; inconclusive means mostly about 30% to 49%
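PathHunter beta-arrestin assay in DiscoveRx D2 cells. Compounds were added with an EC20 of dopamine (50 nM final) for 90 min at 37 deg C. Luminescence was read 1 h after detection reagent, with 57 uM dopamine as the EC100 control.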
B2AR arrestin = recruits beta-arrestin to the human beta2-adrenergic receptor; P07550; beta-arrestin recruitment to beta2AR, cell-based reporter; Potency, µM (series often up to 46.1 µM), usual class: activators; actives 0.02% (n = 330,000); AID 492947; active means well fitted activation curve with a large enough effect; inconclusive means small, poorly fitted or top-dose-only effect; further: nearly all actives have a fitted effect of over 65% in size
Each line names hits and unclear results; the compound was inactive in the other large screens. Sampled rows, rich in hits. Any-hit rate of the full collection: about 2.4%.

CCCCC(=NCCc1c(C)[nH]c2ccc(OC)cc12)C1=C(O)CC(c2ccccc2)CC1=O (stereo not drawn)	D2 PAM-1 33
COc1ccc(C2(NC(C)=O)CCN(C(=O)c3ccco3)CC2)cc1	D2 antagonist 33
COc1ccc(N(C(=O)CNC(=O)c2ccco2)C(C(=O)NC2CCCC2)c2ccncc2)cc1 (stereo not drawn)	D2 antagonist 51
CC(C)(C)NC(=O)CN(C(=O)CS(=O)CC(=O)Nc1ccc(F)cc1)c1ccccc1F (stereo not drawn)	none
COC(=O)[C@@H](Cc1c[nH]c2ccccc12)NC(=O)CCC(=O)c1ccc(F)cc1	none
COc1ccccc1C(=O)Nc1ccnn1C1CCN(Cc2cc(C)c(C)cc2C)CC1	D2 antagonist 53
CCN1CCN(C(=O)c2ccc3c(c2)N(Cc2ccccc2)C(=O)c2ccccc2S3(=O)=O)CC1	D2 antagonist 40
CC(=O)Nc1ccc2c(c1)CN(c1cc(C)ccc1C)CO2	none (no result: D2 ag-2, D2 PAM-1, D2 antagonist)
CCOc1ccc(CN2CCC(Cc3ccccc3)CC2)cc1	D2 antagonist 30
O=C(C#Cc1ccccc1)Nc1ccc(F)cc1	D2 antagonist 47
COc1ccc(-c2noc(CSCC(=O)Nc3cc(OC)c(OC)c(OC)c3)n2)cc1OC	none (no result: D2 ag-1, D2 antagonist, D2 PAM-2, B2AR arrestin)
O=C(NCCNC1CCC(c2ccccc2)CC1)c1ccc(F)cc1 (stereo not drawn)	D2 antagonist 85
COc1cc(C(=O)Oc2c(CN3CCOCC3)cc(Cl)c3cccnc23)cc(OC)c1OC	B2AR arrestin 3.5µM
O=C(CSc1nnc(CNC(=O)c2ccc(F)cc2)o1)Nc1ccc2c(c1)OCCO2	none
CCOCCCN(C(=O)c1ccco1)C(C(=O)NC1CCCC1)c1ccc(OC)cc1 (stereo not drawn)	none
CCCN1CCC(N2CCN(c3ccccc3OC)CC2)CC1	none (no result: D2 ag-1, D2 ag-2, D2 PAM-1, D2 antagonist, D2 PAM-2)
COc1ccc(NC(=S)N2CCN(C(=O)c3ccco3)CC2)cc1	D2 antagonist 32
COc1ccc(N2CC(C(=O)OCC(=O)c3ccc(C)cc3)CC2=O)cc1 (stereo not drawn)	none
CCN(CC)CCN(Cc1cc2cc3c(cc2[nH]c1=O)OCCO3)C(=S)NCC1CCCO1 (stereo not drawn)	B2AR arrestin inconclusive
Cc1cccc(S(=O)(=O)NCCc2cn3ccccc3n2)c1	D2 antagonist 32
COc1cc(CNc2ccc(O)cc2)cc(Br)c1OCc1ccccc1F	D2 ag-1 inconclusive, D2 PAM-2 77
CSc1ncnc2c1ncn2CCCN(C)CCc1ccccn1	none (no result: D2 ag-2, D2 PAM-1, D2 antagonist, D2 PAM-2, B2AR arrestin)
NNC(=O)CCN1CCN(C(c2ccccc2)c2ccccc2)CC1	none
CCn1cc(C(=O)N2CCOCC2)c(=O)c2cc(S(=O)(=O)N(C)C)ccc21	none
COc1ccc(-n2c(C)cc(C(=O)COc3ccc(C)nc3[N+](=O)[O-])c2C)cc1	none
Cc1ccc(S(=O)(=O)N2CCOCC2)cc1C(=O)OC(C)C(=O)c1ccccc1 (stereo not drawn)	D2 antagonist 37
Cc1c(Cl)cccc1NC(=O)N1CCN(C(=O)c2ccco2)CC1	D2 ag-2 31
O=C(NCCN1CCOCC1)c1ccc([N+](=O)[O-])cc1[N+](=O)[O-]	D2 antagonist 43, D2 PAM-2 50
Cc1cc(/C=N/n2c(COc3ccccc3C)nc3ccccc3c2=O)c(O)c([N+](=O)[O-])c1	none
O=C(CCN1C(=O)c2ccc([N+](=O)[O-])cc2C1=O)Nc1ccc(O)cc1C(=O)O	D2 ag-1 inconclusive, D2 PAM-2 61
Clc1ccc2c(c1)C(N1CCNCC1)=Nc1ccccc1O2	D2 antagonist 75.9
Cc1cn2c(=O)c(C(=O)N3CCN(c4ccccc4F)CC3)cnc2s1	none
O=S(=O)(c1ccc(Cl)cc1)N1CCc2ccccc21	none
Cc1cc(C)c2nc3sc(=Cc4ccc(-c5ccccc5C(=O)O)o4)c(=O)n3c2c1	none (no result: D2 ag-2, D2 PAM-1, D2 antagonist, B2AR arrestin)
CCOc1ccccc1N1CCN(C(=O)NCc2ccc(C)cc2)CC1	D2 PAM-1 32, D2 antagonist 30
COc1ccccc1/C=C/C(=O)NCCc1ccccn1	none
O=C(O)c1cccc(-n2c(/C=C/c3cccc([N+](=O)[O-])c3)nc3ccccc3c2=O)c1	none
Cc1noc(C)c1C(=O)OC(C)C(=O)Nc1ccc(C(N)=O)cc1 (stereo not drawn)	none
O=C1c2cccc3c(N4CCCCC4)ccc(c23)C(=O)N1c1cccc(O)c1	D2 ag-2 57.2

Screens as filed in PubChem BioAssay.
